# Assay results published in PubChem BioAssay (EPA / NIEHS).
# Results filed as inconclusive are left out. The source made the active and inactive calls. The calls were made as follows, unless noted: active = hit-call score of the fitted dose curve at least 0.9, where 1 is the maximum; inconclusive = response in the unintended direction; inactive = score below 0.9.
# Tests used:
# [1] = target: Estrogen receptor (Homo sapiens) (UniProt P03372); test: CCTE_Deisenroth_AIME_384WELL_LUC_Active: CCTE's 384-well Estrogen Receptor Transactivation Assay with AIME metabolic competence (ERTA luciferase; metabolism positive), Deisenroth Lab (AID 2284030)
# Estrogen receptor (Homo sapiens), sequence (P03372 whole entry, looked up): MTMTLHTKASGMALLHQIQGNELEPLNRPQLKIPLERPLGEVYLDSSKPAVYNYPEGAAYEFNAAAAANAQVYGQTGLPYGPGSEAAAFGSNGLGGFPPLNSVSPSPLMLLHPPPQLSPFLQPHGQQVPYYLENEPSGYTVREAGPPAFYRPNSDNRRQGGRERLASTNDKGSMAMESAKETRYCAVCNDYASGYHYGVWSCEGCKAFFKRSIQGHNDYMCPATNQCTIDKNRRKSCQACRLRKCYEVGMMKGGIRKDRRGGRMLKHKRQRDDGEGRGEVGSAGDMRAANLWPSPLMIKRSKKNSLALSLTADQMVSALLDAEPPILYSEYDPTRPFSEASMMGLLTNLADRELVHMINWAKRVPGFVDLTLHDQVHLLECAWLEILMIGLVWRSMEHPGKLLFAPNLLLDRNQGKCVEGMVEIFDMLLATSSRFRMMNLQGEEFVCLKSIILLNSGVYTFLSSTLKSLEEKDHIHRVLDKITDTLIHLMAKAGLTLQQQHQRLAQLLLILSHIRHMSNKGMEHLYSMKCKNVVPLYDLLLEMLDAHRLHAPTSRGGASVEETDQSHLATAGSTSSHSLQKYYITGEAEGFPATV
# Method in brief: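 VM7Luc4E2 breast cells were given, for 24 hours, medium pre-incubated for 2 hours with parent chemical (0.002-200 uM, 10 concentrations) and alginate-encapsulated phenobarbital/beta-naphthoflavone-induced rat hepatic S9. Luciferase gain of signal was fitted against 17beta-estradiol; n=4 or more.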
# [2] = CCTE_Deisenroth_AIME_384WELL_CTox_Active: Cytotoxicity Assessment (CTOX) in CCTE's 384-well Estrogen Receptor Transactivation Assay with AIME metabolic competence (metabolism positive), Deisenroth Lab (AID 2284037);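 also: chemicals first conditioned 2 h by alginate-bound induced rat liver S9 before cells; activity means signal loss indicating cell death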
# Method in brief: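 VM7Luc4E2 breast cells received medium pre-incubated 2 h with chemical over alginate microspheres holding induced male Sprague Dawley rat liver S9; viability read 24 h later by protease-substrate fluorescence. Loss of signal, bidirectional fit, 0.002–200 uM.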
# [3] = target: Estrogen receptor (Homo sapiens) (UniProt P03372); test: CCTE_Deisenroth_AIME_384WELL_LUC_Inactive: CCTE's 384-well Estrogen Receptor Transactivation Assay without AIME metabolic competence (ERTA luciferase; metabolism negative), Deisenroth Lab (AID 2284038);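 also: hits raise estrogen receptor luciferase signal so potencies reflect agonists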
# Method in brief: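 Metabolism-negative mode: chemicals (10-point, 0.002–200 uM) held 2 h with alginate-water microspheres, then conditioned medium applied to VM7Luc4E2 cells for 24 h. Luciferase induction referenced to 17beta-estradiol.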
# [4] = CCTE_Deisenroth_AIME_384WELL_CTox_Inactive: Cytotoxicity Assessment (CTOX) in CCTE's 384-well Estrogen Receptor Transactivation Assay without AIME metabolic competence (metabolism negative), Deisenroth Lab (AID 2284039);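 also: cell viability via live-cell protease substrate cleaved to fluorescent probe; cells exposed 24 h to medium preincubated 2 h with alginate-water beads without S9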
# Method in brief: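 Metabolism-negative arm: chemicals (10-point, 0.002 - 200 uM) preincubated 2 h with alginate-water lids, medium moved onto VM7Luc4E2 cells for 24 h. Fluorescent live-cell protease readout; bidirectional curve fit.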
# [5] = target: Estrogen receptor (Homo sapiens) (UniProt P03372); test: CCTE_Deisenroth_AIME_384WELL_LUC_Shift: CCTE's 384-well Estrogen Receptor Transactivation Assay with AIME metabolic competence data shift (ERTA luciferase; difference in metabolism positive and negative), Deisenroth Lab (AID 2284041; active = hit-call score of the fitted dose curve at least 0.9, where 1 is the maximum; inactive = score below 0.9;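 also: shift is response with S9 minus without S9 so positive means metabolism raised ER signal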)
# Method in brief: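 Here, parent compounds undergo 2 h phase I metabolism by PB/BNF-induced rat S9 before 24 h transactivation in VM7Luc4E2 cells; the curve models S9-positive minus S9-negative response over a 10-point series.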
# [6] = CCTE_Shafer_MEA_dev_firing_rate_mean: CCTE's Neural Network Formation Assay for Mean Firing Rate, Shafer Lab (AID 2284031; active = hit-call score of the fitted dose curve at least 0.9, where 1 is the maximum; inactive = score below 0.9)
# Method in brief: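 Primary rat cortical neurons on 48-well MEA plates, exposed from plating day 0 with dosing renewed on DIV 5 and 9. Mean well firing rate over active electrodes, recorded days 5, 7, 9, 12, summarised as trapezoidal AUC.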
# [7] = CCTE_Shafer_MEA_dev_active_electrodes_number: CCTE's Neural Network Formation Assay for Number of Active Electrodes, Shafer Lab (AID 2284040)
# Method in brief: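 Primary rat cortical neurons on 16-electrode MEA wells, exposed from day 0 through day 12 with compound renewed at DIV 5 and 9 feeds. Active electrodes (mean firing ≥5 spikes/min) counted at DIV 5, 7, 9, 12; trapezoidal AUC across days, loss-of-signal versus DMSO.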
# [8] = CCTE_Shafer_MEA_dev_burst_rate: CCTE's Neural Network Formation Assay for Burst Rate, Shafer Lab (AID 2284042; active = hit-call score of the fitted dose curve at least 0.9, where 1 is the maximum; inactive = score below 0.9)
# Method in brief: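 Cells plated, treated day 0; recorded DIV 5, 7, 9, 12; fed and re-treated DIV 5, 9. Endpoint: bursts per recording time, active-electrode well mean, trapezoidal AUC, fitted in decreasing direction against DMSO baseline.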
# [9] = CCTE_Shafer_MEA_dev_bursting_electrodes_number: CCTE's Neural Network Formation Assay for Number of Bursting Electrodes, Shafer Lab (AID 2284043)
# Method in brief: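 Primary rat cortical neurons were cultured on PEI-coated 48-well MEA plates (16 electrodes/well) and exposed from plating through day 12, with compound renewed at feeds on DIV 5 and 9. Electrodes bursting ≥1 per 2 min were counted on DIV 5, 7, 9, 12; trapezoidal AUC taken.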
smiles,measurement,setting,value
C[C@]12C=CC(=O)C=C1CC[C@@H]1[C@@H]2C(=O)C[C@@]2(C)[C@H]1CC[C@]2(O)C(=O)CO,outcome,[1],inactive
same,outcome,[2],inactive
same,outcome,[3],inactive
same,outcome,[4],inactive
same,outcome,[5],inactive
CCCCCCC(=O)OCC,outcome,[1],inactive
same,outcome,[3],inactive
same,outcome,[5],inactive
Cc1cccc(C)c1O,outcome,[1],inactive
same,outcome,[2],inactive
same,outcome,[3],inactive
same,outcome,[4],inactive
same,outcome,[5],inactive
CNC(=O)[C@H]1O[C@@H](n2cnc3c(NCc4cc(Cl)ccc4OCc4cc(C)no4)ncnc32)[C@H](O)[C@@H]1N,outcome,[1],inactive
same,outcome,[2],inactive
same,outcome,[3],inactive
same,outcome,[5],inactive
CCCCCC(=O)O,outcome,[1],inactive
same,outcome,[3],inactive
same,outcome,[4],inactive
same,outcome,[5],inactive
O=c1c(O)c(-c2ccc(O)c(O)c2)oc2cc(O)cc(O)c12,AC50,[1],21.2 µM (active)
same,outcome,[2],inactive
same,AC50,[3],139 µM (active)
same,AC50,[4],54.5 µM (active)
same,AC50,[5],13.5 µM (active)
C=CCc1ccc(O)c(OC)c1,outcome,[1],inactive
same,outcome,[6],inactive
same,outcome,[2],inactive
same,outcome,[3],inactive
same,outcome,[4],inactive
same,outcome,[7],inactive
same,outcome,[5],inactive
same,outcome,[8],inactive
same,outcome,[9],inactive
CCCCCCCCCCO,outcome,[1],inactive
same,outcome,[2],inactive
same,outcome,[3],inactive
same,outcome,[5],inactive
Cc1ccc(C)c(O)c1C,outcome,[1],inactive
same,outcome,[2],inactive
same,outcome,[3],inactive
same,outcome,[4],inactive
same,outcome,[5],inactive
CCCCCCCC=O,AC50,[1],27.9 µM (active)
same,AC50,[3],25.7 µM (active)
same,AC50,[5],15.6 µM (active)
CN1CCCC1=O,outcome,[1],inactive
same,outcome,[2],inactive
same,outcome,[3],inactive
same,outcome,[4],inactive
same,outcome,[5],inactive
COCCOCCOC,outcome,[1],inactive
same,outcome,[2],inactive
same,outcome,[3],inactive
same,outcome,[4],inactive
same,outcome,[5],inactive
Clc1cc(Cl)c(Cl)cc1Cl,outcome,[1],inactive
same,outcome,[3],inactive
same,outcome,[5],inactive
CC(C)c1ccc(C(=O)N=C(N)N)cc1S(C)(=O)=O,outcome,[6],inactive
same,outcome,[7],inactive
same,outcome,[8],inactive
same,outcome,[9],inactive
